# Assay results from the supplement of paper PMC11732987, “Enantioselective OTUD7B fragment discovery through chemoproteomics screening and high-throughput optimisation” (Communications Chemistry, 2025).
# Values without a mark were called inactive.
# Key:
# Assay in all cases: log2 ratio of Biotin-Ahx-Ub-VS probe labelling (fragment/DMSO); higher = less target engagement (more negative = stronger competition), active = hit call of the paper (q ≤ 0.05, log2 ratio ≤ -1)
# Details in all cases: compound concentration: 200 uM; treatment time: 3 h
# OTUD6B = biological target: T1, OTUD6B (UniProt Q8N6M0)
# T1 sequence (whole entry): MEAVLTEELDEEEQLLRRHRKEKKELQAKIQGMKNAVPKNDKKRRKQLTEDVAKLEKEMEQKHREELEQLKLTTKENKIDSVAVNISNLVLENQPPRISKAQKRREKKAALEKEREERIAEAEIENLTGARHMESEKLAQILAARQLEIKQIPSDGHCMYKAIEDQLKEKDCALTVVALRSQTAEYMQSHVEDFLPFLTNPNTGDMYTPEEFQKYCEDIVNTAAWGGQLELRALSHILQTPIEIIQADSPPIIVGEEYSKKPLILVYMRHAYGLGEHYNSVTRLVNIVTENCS
# In short: (§1)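 HEK293T lysate (495 µg per sample, in Tris/CHAPS/IGEPAL buffer with protease inhibitors) was treated in triplicate with fragment at 200 µM or with DMSO for 3 h. It was then treated with Biotin-Ahx-Ub-VS (0.5 µM final) for 1 h. Labelled DUBs were NeutrAvidin-enriched, digested with LysC and trypsin, and run by diaPASEF LC-MS/MS. Spectronaut label-free quantities were global-median-normalised. Values are average log2 ratios fragment/DMSO by unpaired t-test, using proteins with ≥2 unique peptides.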
# OTUD7B = biological target: T2, OTUD7B (UniProt Q6GQQ9)
# T2 sequence (whole entry): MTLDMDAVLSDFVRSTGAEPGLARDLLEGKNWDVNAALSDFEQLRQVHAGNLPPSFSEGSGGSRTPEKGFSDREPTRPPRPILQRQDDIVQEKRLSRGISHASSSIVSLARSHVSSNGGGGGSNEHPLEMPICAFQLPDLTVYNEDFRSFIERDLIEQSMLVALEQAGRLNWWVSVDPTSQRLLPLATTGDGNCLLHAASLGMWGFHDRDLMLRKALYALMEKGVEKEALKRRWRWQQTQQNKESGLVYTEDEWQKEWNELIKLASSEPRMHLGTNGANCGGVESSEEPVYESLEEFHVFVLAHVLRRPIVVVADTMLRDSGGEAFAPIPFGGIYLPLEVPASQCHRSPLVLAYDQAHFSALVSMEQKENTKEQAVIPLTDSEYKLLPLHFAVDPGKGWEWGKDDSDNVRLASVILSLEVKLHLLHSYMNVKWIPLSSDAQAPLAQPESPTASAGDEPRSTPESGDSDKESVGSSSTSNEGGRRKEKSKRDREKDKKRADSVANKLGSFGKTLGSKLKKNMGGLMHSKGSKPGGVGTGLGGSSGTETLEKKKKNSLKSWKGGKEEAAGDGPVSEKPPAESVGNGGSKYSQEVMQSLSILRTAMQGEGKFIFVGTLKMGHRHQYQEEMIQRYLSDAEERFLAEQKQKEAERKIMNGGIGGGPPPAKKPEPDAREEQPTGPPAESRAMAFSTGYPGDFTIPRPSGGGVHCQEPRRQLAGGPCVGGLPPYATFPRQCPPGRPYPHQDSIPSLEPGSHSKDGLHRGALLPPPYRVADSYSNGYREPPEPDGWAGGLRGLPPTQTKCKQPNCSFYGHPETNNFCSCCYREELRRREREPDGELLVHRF
# In short: as §1
# PRPF8 = PRPF8 (UniProt Q6P2Q9)
# In short: as §1
# PSMD7 = biological target: T3, PSMD7 (UniProt P51665)
# T3 sequence (whole entry): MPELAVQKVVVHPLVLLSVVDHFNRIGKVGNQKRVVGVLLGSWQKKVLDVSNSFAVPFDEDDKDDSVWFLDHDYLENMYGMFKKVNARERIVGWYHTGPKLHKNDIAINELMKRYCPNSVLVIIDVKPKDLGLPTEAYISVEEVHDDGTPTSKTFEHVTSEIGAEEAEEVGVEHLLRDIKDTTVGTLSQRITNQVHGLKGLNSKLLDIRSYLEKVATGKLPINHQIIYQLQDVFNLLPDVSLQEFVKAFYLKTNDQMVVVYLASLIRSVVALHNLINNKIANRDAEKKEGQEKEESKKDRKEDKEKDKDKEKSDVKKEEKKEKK
# In short: as §1
# UCHL1 = UCHL1 (UniProt P09936)
# UCHL1, sequence (P09936 whole entry, looked up): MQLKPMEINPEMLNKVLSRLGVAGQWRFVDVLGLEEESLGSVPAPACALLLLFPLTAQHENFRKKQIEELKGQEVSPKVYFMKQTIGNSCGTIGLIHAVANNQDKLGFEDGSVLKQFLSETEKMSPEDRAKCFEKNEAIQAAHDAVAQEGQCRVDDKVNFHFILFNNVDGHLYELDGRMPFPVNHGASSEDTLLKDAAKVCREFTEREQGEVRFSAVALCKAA
# In short: as §1
# UCHL3 = biological target: T4, UCHL3 (UniProt P15374)
# T4 sequence (whole entry): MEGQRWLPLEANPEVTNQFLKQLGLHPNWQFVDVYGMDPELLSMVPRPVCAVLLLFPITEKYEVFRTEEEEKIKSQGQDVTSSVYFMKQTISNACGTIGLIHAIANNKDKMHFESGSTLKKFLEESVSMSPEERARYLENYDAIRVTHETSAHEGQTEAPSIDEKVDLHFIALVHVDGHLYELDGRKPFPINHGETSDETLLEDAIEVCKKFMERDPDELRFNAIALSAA
# In short: as §1
# UCHL5 = biological target: T5, UCHL5 (UniProt Q9Y5K5)
# T5 sequence (whole entry): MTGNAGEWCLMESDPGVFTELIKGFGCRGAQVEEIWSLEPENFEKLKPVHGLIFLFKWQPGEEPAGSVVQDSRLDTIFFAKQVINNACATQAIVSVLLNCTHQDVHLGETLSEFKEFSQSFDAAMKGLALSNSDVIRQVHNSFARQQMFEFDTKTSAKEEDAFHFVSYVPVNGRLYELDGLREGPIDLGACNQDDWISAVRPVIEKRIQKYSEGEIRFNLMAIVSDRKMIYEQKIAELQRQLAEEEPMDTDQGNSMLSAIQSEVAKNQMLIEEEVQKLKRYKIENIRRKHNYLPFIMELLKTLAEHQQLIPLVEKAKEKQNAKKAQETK
# In short: as §1
# USP10 = USP10 (UniProt Q14694)
# USP10, sequence (Q14694 whole entry): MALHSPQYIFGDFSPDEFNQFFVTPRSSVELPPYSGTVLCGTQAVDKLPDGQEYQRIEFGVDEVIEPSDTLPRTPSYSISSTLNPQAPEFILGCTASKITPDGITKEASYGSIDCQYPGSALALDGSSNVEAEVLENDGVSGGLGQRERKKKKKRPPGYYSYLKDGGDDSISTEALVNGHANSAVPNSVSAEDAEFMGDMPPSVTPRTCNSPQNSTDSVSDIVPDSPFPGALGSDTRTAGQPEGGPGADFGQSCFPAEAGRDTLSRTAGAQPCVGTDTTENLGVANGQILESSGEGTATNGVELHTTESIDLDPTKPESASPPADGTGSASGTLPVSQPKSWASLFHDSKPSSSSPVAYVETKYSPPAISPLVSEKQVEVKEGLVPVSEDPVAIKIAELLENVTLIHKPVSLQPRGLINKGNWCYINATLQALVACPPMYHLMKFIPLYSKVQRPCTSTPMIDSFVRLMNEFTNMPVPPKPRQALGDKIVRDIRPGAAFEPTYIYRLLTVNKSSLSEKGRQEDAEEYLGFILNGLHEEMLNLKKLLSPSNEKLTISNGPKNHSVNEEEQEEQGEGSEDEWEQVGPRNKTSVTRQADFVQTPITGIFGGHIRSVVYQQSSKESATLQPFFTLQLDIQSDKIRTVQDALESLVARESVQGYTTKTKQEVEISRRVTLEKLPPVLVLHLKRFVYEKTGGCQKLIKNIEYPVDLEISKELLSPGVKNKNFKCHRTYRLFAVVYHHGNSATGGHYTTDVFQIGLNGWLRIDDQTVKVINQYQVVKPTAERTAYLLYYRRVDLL
# In short: as §1
# USP15 = biological target: T6, USP15 (UniProt Q9Y4E8)
# T6 sequence (whole entry): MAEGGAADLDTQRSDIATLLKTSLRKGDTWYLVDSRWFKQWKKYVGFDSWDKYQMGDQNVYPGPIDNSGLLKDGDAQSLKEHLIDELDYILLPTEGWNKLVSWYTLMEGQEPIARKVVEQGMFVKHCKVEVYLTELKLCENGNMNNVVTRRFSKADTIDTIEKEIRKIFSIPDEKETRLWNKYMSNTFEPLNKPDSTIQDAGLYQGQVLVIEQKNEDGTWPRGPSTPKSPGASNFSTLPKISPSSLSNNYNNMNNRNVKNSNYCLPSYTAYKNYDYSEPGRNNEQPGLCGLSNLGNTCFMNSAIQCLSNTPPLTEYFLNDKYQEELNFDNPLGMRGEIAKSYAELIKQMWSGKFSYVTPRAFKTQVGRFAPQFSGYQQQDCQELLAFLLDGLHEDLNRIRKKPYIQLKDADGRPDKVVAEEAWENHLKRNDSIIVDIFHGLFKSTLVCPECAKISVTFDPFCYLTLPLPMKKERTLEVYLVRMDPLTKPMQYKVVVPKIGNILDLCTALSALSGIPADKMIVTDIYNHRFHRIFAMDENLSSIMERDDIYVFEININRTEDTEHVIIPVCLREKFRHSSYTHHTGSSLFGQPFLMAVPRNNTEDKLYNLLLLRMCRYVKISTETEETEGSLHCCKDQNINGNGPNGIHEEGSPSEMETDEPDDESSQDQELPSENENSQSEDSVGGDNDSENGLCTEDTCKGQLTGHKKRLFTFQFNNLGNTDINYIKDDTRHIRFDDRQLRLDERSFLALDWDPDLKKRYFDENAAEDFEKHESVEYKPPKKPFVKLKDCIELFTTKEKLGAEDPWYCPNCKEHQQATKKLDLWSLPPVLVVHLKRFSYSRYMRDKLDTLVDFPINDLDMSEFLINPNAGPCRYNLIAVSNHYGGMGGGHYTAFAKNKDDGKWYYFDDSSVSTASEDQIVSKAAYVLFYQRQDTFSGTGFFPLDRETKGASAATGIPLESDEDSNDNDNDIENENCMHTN
# In short: as §1
# USP16 = USP16 (UniProt Q9Y5T5)
# USP16, sequence (Q9Y5T5 whole entry, looked up): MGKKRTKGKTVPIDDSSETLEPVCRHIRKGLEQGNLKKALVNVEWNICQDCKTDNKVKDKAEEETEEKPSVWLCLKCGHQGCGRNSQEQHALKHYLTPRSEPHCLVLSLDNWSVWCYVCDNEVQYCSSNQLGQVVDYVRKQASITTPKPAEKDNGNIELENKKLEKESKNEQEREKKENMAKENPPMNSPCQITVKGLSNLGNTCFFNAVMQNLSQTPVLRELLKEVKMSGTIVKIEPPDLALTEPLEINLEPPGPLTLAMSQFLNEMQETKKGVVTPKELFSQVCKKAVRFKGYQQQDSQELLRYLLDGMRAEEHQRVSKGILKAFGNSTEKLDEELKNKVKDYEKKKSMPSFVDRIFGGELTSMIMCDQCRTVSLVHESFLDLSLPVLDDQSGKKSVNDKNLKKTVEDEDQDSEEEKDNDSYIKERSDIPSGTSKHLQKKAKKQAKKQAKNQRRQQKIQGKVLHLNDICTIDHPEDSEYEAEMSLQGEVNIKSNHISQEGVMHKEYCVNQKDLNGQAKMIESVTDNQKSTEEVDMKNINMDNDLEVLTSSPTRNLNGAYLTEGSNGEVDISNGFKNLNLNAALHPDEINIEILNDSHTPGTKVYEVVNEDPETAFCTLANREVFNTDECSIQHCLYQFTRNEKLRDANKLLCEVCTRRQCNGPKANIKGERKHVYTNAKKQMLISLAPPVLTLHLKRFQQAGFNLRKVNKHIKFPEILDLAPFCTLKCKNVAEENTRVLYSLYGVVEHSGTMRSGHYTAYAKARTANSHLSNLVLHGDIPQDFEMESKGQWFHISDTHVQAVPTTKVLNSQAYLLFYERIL
# In short: as §1
smiles,measurement,setting,value
O=C(CCl)N1CCOCC1C1CC1 (stereo not given),log2 ratio of Biotin-Ahx-Ub-VS probe labelling,OTUD6B,-0.211
same,log2 ratio of Biotin-Ahx-Ub-VS probe labelling,OTUD7B,-0.512
same,log2 ratio of Biotin-Ahx-Ub-VS probe labelling,PRPF8,-0.182
same,log2 ratio of Biotin-Ahx-Ub-VS probe labelling,PSMD7,-0.142
same,log2 ratio of Biotin-Ahx-Ub-VS probe labelling,UCHL1,-1.92 (active)
same,log2 ratio of Biotin-Ahx-Ub-VS probe labelling,UCHL3,0.225
same,log2 ratio of Biotin-Ahx-Ub-VS probe labelling,UCHL5,-0.257
same,log2 ratio of Biotin-Ahx-Ub-VS probe labelling,USP10,-0.0983
same,log2 ratio of Biotin-Ahx-Ub-VS probe labelling,USP15,-0.122
same,log2 ratio of Biotin-Ahx-Ub-VS probe labelling,USP16,-0.345
